{"source": "paper PMC7862700", "about": "“An all-to-all approach to the identification of sequence-specific readers for epigenetic DNA modifications on cytosine”"}
{"molecular_target": "T1, SPIC (Homo sapiens, UniProt Q8N5J4 1-248)", "T1 sequence": "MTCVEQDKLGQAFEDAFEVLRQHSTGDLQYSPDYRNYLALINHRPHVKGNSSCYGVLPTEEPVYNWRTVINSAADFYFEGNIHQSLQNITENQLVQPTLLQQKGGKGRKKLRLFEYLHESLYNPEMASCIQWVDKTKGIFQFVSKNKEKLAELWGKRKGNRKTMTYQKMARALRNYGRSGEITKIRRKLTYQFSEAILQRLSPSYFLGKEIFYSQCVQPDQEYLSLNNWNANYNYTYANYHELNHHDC", "experiment": "DAPPL (digital affinity profiling via proximity ligation, sequencing); 10 mM Tris-HCl pH 7.5, 50 mM NaCl, 1 mM DTT, 4% glycerol, room temperature, 30 min; GST-TFs on glutathione beads, 16-mer random dsDNA library, 0.1% formaldehyde crosslink after washing; high values mean tight binding", "details": "protein: recombinant; tags: N-terminal GST; dsDNA, one strand shown", "how_it_was_run": "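Yeast served to express human transcription factors as GST fusions, which were then captured on glutathione beads and labelled with DNA barcodes. Pooled with a tag-only sample, they were incubated with 200 nmole of a 16-mer random double-stranded DNA library for 30 min at room temperature in Tris/NaCl/DTT/glycerol buffer, washed, crosslinked with 0.1% formaldehyde, ligated by proximity, amplified by PCR and sequenced. Dividing each hexamer's read frequency for a factor by its frequency for the tag-only sample gives the binding signal.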"}
{"sequence": "ACCTAG", "binding signal": "1.01 fold enrichment (6-mer frequency, TF over GST control)"}
{"sequence": "GCTAAG", "binding signal": "1.08 fold enrichment (6-mer frequency, TF over GST control)"}
{"sequence": "GATTTA", "binding signal": "1.02 fold enrichment (6-mer frequency, TF over GST control)"}
{"sequence": "TGGATA", "binding signal": "1.04 fold enrichment (6-mer frequency, TF over GST control)"}
{"sequence": "ATAAGA", "binding signal": "1.03 fold enrichment (6-mer frequency, TF over GST control)"}
{"sequence": "CTAGAA", "binding signal": "1.03 fold enrichment (6-mer frequency, TF over GST control)"}
{"sequence": "TGAATC", "binding signal": "1.01 fold enrichment (6-mer frequency, TF over GST control)"}
{"sequence": "GTAAGC", "binding signal": "1.01 fold enrichment (6-mer frequency, TF over GST control)"}
{"sequence": "GATCTA", "binding signal": "1.01 fold enrichment (6-mer frequency, TF over GST control)"}
{"sequence": "GCTAGT", "binding signal": "1.2 fold enrichment (6-mer frequency, TF over GST control)"}
{"sequence": "AGATCT", "binding signal": "1.07 fold enrichment (6-mer frequency, TF over GST control)"}
{"sequence": "AGCTAG", "binding signal": "1.08 fold enrichment (6-mer frequency, TF over GST control)"}
{"sequence": "TAAGGG", "binding signal": "1.18 fold enrichment (6-mer frequency, TF over GST control)"}
{"sequence": "CTTAAG", "binding signal": "1.1 fold enrichment (6-mer frequency, TF over GST control)"}
{"sequence": "TAAAGG", "binding signal": "1.11 fold enrichment (6-mer frequency, TF over GST control)"}
{"sequence": "AGTCTC", "binding signal": "1.1 fold enrichment (6-mer frequency, TF over GST control)"}
{"sequence": "TGAAGA", "binding signal": "1.01 fold enrichment (6-mer frequency, TF over GST control)"}
{"sequence": "TGATTA", "binding signal": "1.17 fold enrichment (6-mer frequency, TF over GST control)"}
{"sequence": "TAGATA", "binding signal": "1.17 fold enrichment (6-mer frequency, TF over GST control)"}
{"sequence": "TCGAGC", "binding signal": "1.04 fold enrichment (6-mer frequency, TF over GST control)"}
{"sequence": "CCCCAG", "binding signal": "1.14 fold enrichment (6-mer frequency, TF over GST control)"}
{"sequence": "TGATAG", "binding signal": "1.05 fold enrichment (6-mer frequency, TF over GST control)"}
{"sequence": "GCCCGA", "binding signal": "1.11 fold enrichment (6-mer frequency, TF over GST control)"}
{"sequence": "GTTCGC", "binding signal": "1.17 fold enrichment (6-mer frequency, TF over GST control)"}
{"sequence": "GGATCT", "binding signal": "1.01 fold enrichment (6-mer frequency, TF over GST control)"}
{"sequence": "TTAGAT", "binding signal": "1.04 fold enrichment (6-mer frequency, TF over GST control)"}
{"sequence": "TTGCCA", "binding signal": "1.16 fold enrichment (6-mer frequency, TF over GST control)"}
{"sequence": "TCAATC", "binding signal": "1.1 fold enrichment (6-mer frequency, TF over GST control)"}
{"sequence": "ATAAGT", "binding signal": "1.02 fold enrichment (6-mer frequency, TF over GST control)"}
{"sequence": "TCTAGA", "binding signal": "1.05 fold enrichment (6-mer frequency, TF over GST control)"}
{"sequence": "CTAGCC", "binding signal": "1.08 fold enrichment (6-mer frequency, TF over GST control)"}
{"sequence": "TAGACT", "binding signal": "1.03 fold enrichment (6-mer frequency, TF over GST control)"}
{"sequence": "TTAAGA", "binding signal": "1.12 fold enrichment (6-mer frequency, TF over GST control)"}
{"sequence": "GCTGGT", "binding signal": "1.08 fold enrichment (6-mer frequency, TF over GST control)"}
{"sequence": "CGTTTA", "binding signal": "1.03 fold enrichment (6-mer frequency, TF over GST control)"}
{"sequence": "GATCAA", "binding signal": "1.05 fold enrichment (6-mer frequency, TF over GST control)"}
{"sequence": "CGTCTG", "binding signal": "1.17 fold enrichment (6-mer frequency, TF over GST control)"}
{"sequence": "TAAGCA", "binding signal": "1.08 fold enrichment (6-mer frequency, TF over GST control)"}
{"sequence": "CATGCG", "binding signal": "1 fold enrichment (6-mer frequency, TF over GST control)"}
